Results filed as inconclusive are left out. Activity calls are given as the source filed them. Calls follow the shape of the dose curve; as a rule, active = well fitted curve in the direction sought with a large enough effect; inconclusive = small, poorly fitted or top-dose-only effect, or another doubt; inactive = no such curve, though single readings can be large; an effect the other way counts as inactive or inconclusive.
Columns and labels:
[1] = MultiTox-Fluor Cytotoxicity Assay - LYMP1-001 - Dead Cells (AID 946)
Method in brief: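 Cytotoxicity as increased dead-cell protease fluorescence (bis-AAF-R110, 485/520 nm), read 60 min after MultiTox-Fluor reagent. Human lymphoblastoid line exposed 16 h; Hill-fitted AC50, with DMSO as 0% and 15 uM tetraoctylammonium bromide as 100%.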

[2] = MultiTox-Fluor Cytotoxicity Assay - LYMP1-001 - Live Cells (AID 947)
[3] = Cell Viability - LYMP1-002 - Assay at 16 hr (AID 948)
Method in brief: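 ATP luminescence (CellTiter-Glo) was measured after 16 hr compound exposure at 37 C of 2500 lymphoblastoid LYMP1-002 cells per well. Concentration-response curves were fitted with the Hill equation to give AC50.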

[4] = MultiTox-Fluor Cytotoxicity Assay - LYMP1-002 - Live Cells (AID 955);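 also: cells exposed to compound for 16 hours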
Method in brief: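 In this qHTS viability format, lymphoblastoid cells (LYMP1-002, human) received compound for 16 hr at 37 C. Fluorogenic GF-AFC cleavage by viable cells was detected at 405/510 nm after 1 h at room temperature.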

[5] = MultiTox-Fluor Cytotoxicity Assay - LYMP1-003 - Dead Cells (AID 961); also: nearly all actives have a fitted effect of over 70% in size
Method in brief: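 Dead-cell protease release, detected as bis-AAF-R110 fluorescence at 485/520 nm, was measured in LYMP1-003 cells after 16 h compound treatment at 37 C. AC50 values came from Hill-modeled qHTS curves normalized to DMSO (0%) and 15 uM tetraoctylammonium bromide (100%).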

[6] = MultiTox-Fluor Cytotoxicity Assay - LYMP1-003 - Live Cells (AID 962);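 also: cells exposed to compound for 16 hours at 37 °C; cytotoxic hits lower the live-cell protease signal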
Method in brief: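 Human lymphoblastoid line LYMP1-003 in complete culture medium, treated 16 hr with titrated compounds. Viable cells quantified via cell-permeant GF-AFC substrate fluorescence; AC50 derived by Hill fitting.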

[7] = Cell Viability - LYMP1-003 - Assay at 24 hr (AID 963)
Method in brief: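 The lymphoblastoid line was treated with titrated compounds for 24 hours, and viable cell number estimated from luciferase-based ATP luminescence.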

[8] = Cell Viability - LYMP1-003 - Assay at 40 hr (AID 964); also: series mostly up to about 92 µM; nearly all actives have a fitted effect of over 60% in size
Method in brief: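 Acute toxicity is scored as a concentration-dependent loss of intracellular ATP in LYMP1-003 cells (2500/well, complete medium) after 40 hr at 37 C, measured by CellTiter-Glo luminescence; AC50 values derive from standard Hill modelling.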

[9] = Cell Viability - LYMP2-003 (AID 965);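 also: cells exposed to compounds for 24 h before reading; nearly all actives have a fitted effect of over 50% in size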
Method in brief: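 CellTiter-Glo luminescence quantified ATP loss after 24 h compound treatment of LYMP2-003 lymphoblastoid cells at 37 C. Titration series were fitted with the standard Hill equation to give AC50.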

[10] = Cell Viability - LYMP2-004 (AID 966); also: nearly all actives have a fitted effect of over 65% in size
Method in brief: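 Viable-cell number estimated from ATP luminescence (CellTiter-Glo) in 2500 human lymphoblastoid cells/well after 24 hr at 37 C with compound. AC50 fitted to the standard Hill equation.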

[11] = Cell Viability - LYMP2-005 (AID 967); also: series mostly up to about 92 µM
Method in brief: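 LYMP2-005 human lymphoblastoid cells (2500/well) were treated with compounds for 24 h at 37 C. Intracellular ATP was then measured by CellTiter-Glo luminescence after 30 min at room temperature. AC50 values came from Hill-equation fits of qHTS concentration-response data.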

[12] = Cell Viability - LYMP2-009 (AID 968); also: series mostly up to about 92 µM; nearly all actives have a fitted effect of over 55% in size
[13] = Cell Viability - LYMP2-011 (AID 969); also: nearly all actives have a fitted effect of over 60% in size
Method in brief: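 Cells seeded at 2500 per well rest 5 hr before compound addition, then incubate 24 hr at 37 C. CellTiter-Glo reagent is added for 30 min at room temperature before luminescence detection.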

[14] = Cell Viability - LYMP2-013 (AID 970); also: series mostly up to about 92 µM; nearly all actives have a fitted effect of over 55% in size
Method in brief: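 In complete culture medium, human lymphoblastoid cells were dosed for 24 hr at 37 C, with tetraoctylammonium bromide (6.4pM to 92 uM) as positive control. Viability reflects luciferase-based ATP signal; AC50 derived from concentration-response curves.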

[15] = Cell Viability - LYMP2-015 (AID 971); also: nearly all actives have a fitted effect of over 55% in size
Method in brief: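 AC50 values reflect Hill-model fits of ATP-based luminescence (CellTiter-Glo) from a human lymphoblastoid line, 2500 cells/well, treated 24 hr at 37 C.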

[16] = Cell Viability - LYMP2-017 (AID 972);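 also: series mostly up to about 92 µM; cells exposed to compound for 24 hours at 37 °C; nearly all actives have a fitted effect of over 55% in size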
Method in brief: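 In this qHTS format, lymphoblastoid cells in complete medium receive test compound for a day at 37 C before ATP content is quantified by luciferase luminescence. Reported AC50 figures come from standard Hill-equation curve fitting.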

[17] = Cell Viability - LYMP2-019 (AID 973); also: nearly all actives have a fitted effect of over 55% in size
Method in brief: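 AC50 values come from Hill-equation modelling of qHTS concentration-response curves, where viability is measured as luciferase-based ATP luminescence in the lymphoblastoid line after 24 hr compound exposure in complete culture medium.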

[18] = Cell Viability - LYMP2-021 (AID 974)
Method in brief: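 In qHTS format, compounds are tested against 2500 lymphoblastoid cells per well for 24 h; viable cell number is inferred from ATP-driven luciferase light, and Hill-equation fitting yields AC50 values.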

[19] = Cell Viability - LYMP2-023 (AID 975)
Method in brief: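 In this qHTS, ATP-based luciferase luminescence (CellTiter-Glo) is quantified in human lymphoblastoid cells after 24 hr compound treatment at 37 C; tetraoctylammonium bromide serves as positive control. Concentration-response curves are Hill-fitted to give AC50.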

[20] = MultiTox-Fluor Cytotoxicity Assay - LYMP1-002 - Dead Cells (AID 960); also: nearly all actives have a fitted effect of over 60% in size
Method in brief: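 Concentration-dependent increases in membrane-leaked protease activity are quantified in LYMP1-002 cells after 16 hr treatment; values are normalized against DMSO and tetraoctylammonium bromide (15 uM) controls and AC50 derived by Hill modeling.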

Measured: Potency

Nc1nc(-c2ccccc2)cs1
not listed: [20]
inactive: all other assays above

CC(C)N=C=NC(C)C
not listed: [8] | [10] | [11] | [14] | [19] | [20]
inactive: all other assays above

Nc1ccc(F)cc1F
not listed: [5] | [10] | [20]
inactive: all other assays above

c1ccc2c(c1)ccc1ncccc12
not listed: [20]
inactive: all other assays above

CC(C)=C1CCC(C)CC1=O (stereo not given)
not listed: [4] | [18]
inactive: all other assays above

Nc1cccc2c(=O)[nH][nH]c(=O)c12
not listed: [4] | [14]
inactive: all other assays above

FC(F)(F)c1ccccc1Cl
not listed: [9] | [20]
inactive: all other assays above

COC(=O)c1ccccc1
not listed: [5] | [10] | [11] | [13] | [20]
inactive: all other assays above

CC=C(Cl)Cl
not listed: [4] | [13]
inactive: all other assays above

Fc1ccccc1
not listed: [4] | [18] | [19]
inactive: all other assays above

C[C@@H]1CC2(OC3C[C@@]4(C)C5=CC[C@H]6C(C)(C)C(O[C@@H]7OC[C@@H](O)[C@H](O)[C@H]7O)CC[C@@]67C[C@@]57CC[C@]4(C)C31)OC(O)C1(C)OC21 (stereo not given in full)
not listed: [7] | [9] | [14] | [19] | [20]
inactive: all other assays above

CCCCCCCCN
not listed: [4] | [13]
inactive: all other assays above

CC(C)N(C)C
not listed: [4] | [11]
inactive: all other assays above

O=[N+]([O-])c1c(Cl)cc(Cl)cc1Cl
not listed: [4] | [12]
inactive: all other assays above

Cc1ccccc1Br
not listed: [20]
inactive: all other assays above

BrC/C=C/CBr
not listed: [4]
inactive: all other assays above

O=Cc1ccc(Cl)cc1
not listed: [5] | [7] | [9]
inactive: all other assays above

CO[Si](CCCNCCC[Si](OC)(OC)OC)(OC)OC
not listed: [20]
inactive: all other assays above

CCCCC(CC)COCC1CO1 (stereo not given)
not listed: [11] | [12] | [20]
inactive: all other assays above

CCCOCC(C)OCC(C)O (stereo not given)
not listed: [9] | [13] | [20]
inactive: all other assays above

CC(O)CC(C)O (stereo not given)
not listed: [13] | [20]
inactive: all other assays above

c1ccsc1
not listed: [4] | [12]
inactive: all other assays above

CCC1CO1 (stereo not given)
not listed: [20]
inactive: all other assays above

Cc1ccco1
not listed: [4] | [12] | [18]
inactive: all other assays above

CCc1ccccc1O
not listed: [5] | [9] | [20]
inactive: all other assays above

COc1cccc2sc(N)nc12
not listed: [7] | [10] | [11] | [20]
inactive: all other assays above

Nc1cc(Cl)c(N)c(Cl)c1
not listed: [8] | [20]
inactive: all other assays above

Cc1cscn1
not listed: [4] | [13] | [15] | [18]
inactive: all other assays above

Cc1cccc(C)c1[N+](=O)[O-]
not listed: [4] | [12]
inactive: all other assays above

CC(=O)OCc1ccco1
not listed: [5] | [7] | [8]
inactive: all other assays above

c1ccc(Oc2ccccc2)cc1
not listed: [9] | [20]
inactive: all other assays above

CCOCC(=O)O
not listed: [4]
inactive: all other assays above

CCOc1cc(OCC)c(C(C)=O)cc1OCC
not listed: [13] | [19] | [20]
inactive: all other assays above

Cc1cccc(Br)c1
not listed: [14] | [20]
inactive: all other assays above

CC(=O)Nc1ccccc1C
not listed: [20]
inactive: all other assays above
